Compound activity: PubChem, Sanford-Burnham Center for Chemical Genomics
CYP2C9 activ – activators of human CYP2C9. P11712. recombinant CYP2C9, luciferin-H conversion, luminescence; hits give high values; factor 1 = untreated enzyme, 0 = blocked. activation factor at 5 µM. 96,000 compounds, 1.4% hits. AID 1024;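 active = activation factor of 2 or more for CYP2C9 at a 5 µM dose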;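 also: 0 = sulfaphenazole-blocked wells and 1 = vehicle-only wells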
PTK2B oligo ant – antagonists of human Pyk2 oligomerization; AID 1347419; z-score (the deposit names both 25 µM and 10 µM); Q293 cells, Pyk2 FERM NanoBiT luminescence; hits give low values; 99,000 compounds, 0.83% hits; Q14289;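 active = Z-score of -3 or lower, scaled per plate to the spread of control and sample wells; inactive = z-score above -3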;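 also: negative z-score means lost luminescence so less FERM oligomerization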
CYP2C19 inhib – blocks human cytochrome P450 2C19 | P33261 | CYP2C19 Supersomes, luciferin-H EGE luminescence, 30 min | inhibition, % at 5 µM | 96,000 compounds, 21% hits | AID 778;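 active = CYP2C19 inhibition above a set limit at 5 µM in the primary screen, cut at about 50% in these data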;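 also: plate controls were negative control wells for no effect and 2.5 mM tranylcypromine positive control for full effect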
Target sequence (P33261 whole entry, looked up): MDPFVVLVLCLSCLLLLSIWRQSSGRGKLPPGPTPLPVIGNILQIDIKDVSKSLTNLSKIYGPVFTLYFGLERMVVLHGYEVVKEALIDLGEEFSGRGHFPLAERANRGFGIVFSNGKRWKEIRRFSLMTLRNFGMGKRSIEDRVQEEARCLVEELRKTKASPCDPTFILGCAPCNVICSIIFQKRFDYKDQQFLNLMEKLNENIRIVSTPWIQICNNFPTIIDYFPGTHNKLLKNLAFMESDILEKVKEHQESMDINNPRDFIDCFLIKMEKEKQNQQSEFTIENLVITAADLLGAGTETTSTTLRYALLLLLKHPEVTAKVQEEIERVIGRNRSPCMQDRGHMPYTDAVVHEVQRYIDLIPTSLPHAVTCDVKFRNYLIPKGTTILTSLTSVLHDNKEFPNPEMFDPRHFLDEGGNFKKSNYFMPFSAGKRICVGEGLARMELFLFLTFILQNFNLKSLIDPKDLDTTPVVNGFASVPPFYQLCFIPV
CYP2C19 activ – cytochrome P450 2C19 (human) activation. P33261. recombinant CYP2C19, luciferin-H EGE luminescence; hits give high values; 0 = fully inhibited enzyme, 1 = untreated enzyme. activation factor at 5 µM. 96,000 tested, under 10 active. AID 1025;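 active = activation factor of at least 2 at 5 µM in the primary screen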;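 also: 0 = wells with 2.5 mM tranylcypromine and 1 = vehicle-only wells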
CYP2C9 inhib – blocks human cytochrome P450 2C9; CYP2C9 Supersomes, luciferin-H conversion, luminescence; inhibition, % at 5 µM; 96,000 compounds, 20% hits; AID 777; P11712;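 active = blocking of liver enzyme CYP2C9 beyond about 50% at 5 µM, limit read from the data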
* marks the source's active call; other numbers are inactive results; · = no result shown. Rows were chosen to be rich in hits. Some 28% of all compounds tested hit in one or more screens of this group.

SMILES | CYP2C9 activ | PTK2B oligo ant | CYP2C19 inhib | CYP2C19 activ | CYP2C9 inhib
Cc1nn(Cc2ccccc2Cl)c(C)c1NC(=O)C1C2CCC(O2)C1C(=O)O (stereo unspecified) | 0.7 | -0.71 | 94* | 0.1 | 27
COc1ccc(OC)c(NC(=O)CSC2=C(C#N)C(c3ccco3)C3=C(CCCC3=O)N2)c1 (stereo unspecified) | 0.1 | -2.4 | 84* | 0.2 | 86*
CCCCNC(=O)CSc1nc2ccccc2c(=O)n1CC1COc2ccccc2O1 (stereo unspecified) | 0.7 | -1.6 | 70* | 0.3 | 32
COc1[nH]c(/N=C/c2ccccc2)c(C#N)c1C#N | 0.3 | -0.44 | 15 | 0.8 | 75*
CC(C)=CCC(C)(C)CNC(=O)NC1CCCCC1 | · | 0 | · | · | ·
OC(CN1CCCCC1)Cn1c(C(F)(F)F)nc2ccccc21 (stereo unspecified) | 1.1 | 1.6 | -2 | 1 | -12
COc1ccc(OC)c(S(=O)(=O)n2ccnc2C)c1 | 1.5 | 0.71 | 93* | 0.1 | -50
O=C(OCC(=O)N1CCCc2ccccc21)c1ccc(Br)o1 | 0.5 | 0.65 | 85* | 0.1 | 51*
CCOP(=O)(OCC)c1nc(/C=C/c2ccccc2)oc1NCc1ccccc1 | 0.6 | -1.7 | 56* | 0.4 | 36
CCOC(=O)C1C(=O)C=C(/C=C/c2ccccc2)CC1c1ccc(Cl)cc1 (stereo unspecified) | 0.8 | 1.9 | 10 | 0.9 | 21
Cc1cc2nnc(SC3CCCCN(C(=O)c4ccc(F)cc4)C3=O)n2c2ccccc12 (stereo unspecified) | 0.7 | 0.04 | 84* | 0.2 | 29
Cc1ccc(C(=O)O/N=C/c2c(C(F)(F)F)nn(C)c2Sc2ccc(Cl)cc2)cc1 | 0.2 | -0.69 | 23 | 0.8 | 80*
c1ccc(N2CCN(Cc3cn4cccnc4n3)CC2)cc1 | 1.1 | · | 33 | 0.7 | -14
COC(=O)c1sc(Nc2ccccc2)nc1C | 0.7 | -0.75 | 58* | 0.4 | 29
O=C1CC(c2ccccc2)n2nc(NC(=O)C3CCCO3)nc2N1 (stereo unspecified) | 0.2 | -0.16 | 91* | 0.1 | 79*
CC(=O)c1cccc(N(CC(=O)O)S(C)(=O)=O)c1 | 1.1 | -0.34 | -6 | 1.1 | -9
c1ccc(N2CCN(Cc3ccsc3)CC2)nc1 | 1 | 0.7 | 17 | 0.8 | 5
O=C(Cc1coc2cc3c(cc12)CCC3)OCc1cc(=O)n2c(n1)sc1ccccc12 | 0.7 | 0.38 | 3 | 1 | 28
CCN(CC)CCCN1C(=O)C(O)=C(C(=O)c2sc(C)nc2C)C1c1ccco1 (stereo unspecified) | 0.9 | 0.27 | -3 | 1 | 7
O=[N+]([O-])c1ccc(Sc2nc3ccccc3o2)c([N+](=O)[O-])c1 | 1 | -0.59 | -1 | 1 | 0
CCNC(=O)CC1C(=O)N(c2ccccc2)C(=O)N1Cc1ccc(OC)cc1 (stereo unspecified) | 0.9 | -0.92 | 4 | 1 | 8
O=c1ccc(Cl)cn1Cc1ccccc1F | · | 1.4 | · | · | ·
O=C(CSc1nnc([C@@H]2CCCN2)o1)c1ccc(Cl)cc1 | 0.7 | 1.5 | 98* | 0 | 30
CCOc1ccc(C(=O)Nc2cc(-c3nc4ccccc4[nH]3)ccc2C)cc1[N+](=O)[O-] | 0.4 | -1 | 82* | 0.2 | 65*
COC(=O)c1ccc(CSc2ccc3nnc(-c4cccnc4)n3n2)o1 | 0.6 | · | 36 | 0.6 | 36
SMILES | CYP2C9 activ | PTK2B oligo ant | CYP2C19 inhib | CYP2C19 activ | CYP2C9 inhib
N#Cc1nc(-c2ccc(Cl)cc2)oc1NCCc1ccccn1 | 0.9 | -0.1 | 17 | 0.8 | 14
O=C(CSc1nc2ccccc2c(=O)n1Cc1ccccc1)NCc1ccco1 | 1 | -0.57 | 9 | 0.9 | 0
COc1ccc(C(=O)N(Cc2nc(-c3ccc(C)cc3)no2)C(C)C)cc1OC | 0.4 | · | 55* | 0.5 | 58*
CSc1ccccc1-n1nnnc1SCc1ccccc1 | 0.3 | -2.4 | 87* | 0.1 | 66*
CC(Oc1ccccc1)C(=O)Nc1nc2c(s1)C(=O)CC(C)(C)C2 (stereo unspecified) | 0.4 | -1.9 | 57* | 0.4 | 61*
N#Cc1cn(CC(=O)NCc2cccnc2)c2ccccc12 | 0.4 | 0.16 | 80* | 0.2 | 63*
CCOC(=O)c1c(NC(C)=O)sc2c1CCC(C=O)=C2Sc1ccccc1 | 0.5 | -3.5* | 24 | 0.8 | 47
CCNC(=O)CN(c1ccc(OC)c(OC)c1)S(=O)(=O)c1ccccc1 | 1.1 | 0.08 | 8 | 0.9 | -9
CCn1c(Cc2ccccc2)nnc1SCC(=O)Nc1nnc(-c2ccccc2)s1 | 0.7 | -1.6 | 48 | 0.5 | 30
